Screening data deposited in PubChem by Broad Institute.
aSyn 5UTR act: Activators via SNCA 5'UTR binding, MLPCN; alpha-synuclein 5'UTR reporter, activators screen; activity score, % (tested at 7.5 µM), hits read low; hit rate 7.1% among 300,000; AID 1814, 2009; in the data active means activity score below about -60%
* hit, by the source's call. Only a sample is shown.

SMILES	aSyn 5UTR act
O=[N+]([O-])c1ccccc1NCCOc1ccccc1	-227*
CCC(=O)c1ccc(OCc2ccc(C#N)cc2)cc1	-112*
O=C(Cc1ccccc1F)Nc1ccc(SC(F)F)cc1	-137*
CCN(C(=O)c1cc2c(=O)n3ccccc3nc2s1)C1CCCCC1	-71*
Cc1nc2c(cc(Oc3ccc(S(=O)(=O)N4CCOCC4)cn3)c3ccsc32)s1	-89*
COc1ccc(-c2csc(N3N=C(C)C(C)C3=O)n2)cc1 (stereo unspecified)	-87*
Cc1nc(OCc2ccccc2)c2sc3nc4c(cc3c2n1)COC(C)(C)C4	-185*
Cc1ccc(SC[C@H](CC(C)C)N2CCN(C)CCC2=O)cc1	-135*
Cc1ccc(N2C(=O)[C@@H]3Cc4ccccc4CN3C2=O)cc1	-71*
Cc1nc(-c2ccc(C(=O)Nc3ccc(F)cc3)cc2)cs1	-109*
CCCCC(=O)Nc1ccc(NC(=O)c2ccco2)cn1	-75*
Cc1ccnc(NC(=O)CCNC(=O)c2ccc(Cl)cc2)c1	-110*
CC(C)(C)NC(=S)Nc1ccc(Nc2ccccc2)cc1	-115*
Cn1c(=O)oc2cc(S(=O)(=O)N3CCCC(C(=O)NC4CCCc5ccccc54)C3)ccc21 (stereo unspecified)	63
O=c1cc(-c2cccs2)oc2ccc(Cl)cc12	-178*
CCOC(=O)c1cnc2c(-c3ccccc3)cnn2c1C	-112*
O=C(Nc1nc(-c2ccccc2)cs1)c1ccccc1F	-135*
O=C(N/N=C/c1c[nH]c2ccccc12)C1COc2ccccc2O1 (stereo unspecified)	76
O=C(NCc1ccco1)c1ccc2c(c1)C(=O)c1ccccc1-2	-77*
CCC(=O)NC(=S)Nc1ccc(-c2nc3ccc(C)cc3s2)cc1	-238*
O=C(CSc1nc(-c2ccccc2)cs1)NCCN1C(=O)CSC1=O	-71*
CCCOc1ccc(-c2c(=O)n(O)c3ccccc3[n+]2[O-])cc1	-176*
Cc1nc2nc(-c3ccccc3)[nH]n2c(=O)c1C	-119*
O=[N+]([O-])c1cccc(/C=C/c2nc3ccc([N+](=O)[O-])cc3[nH]2)c1	-152*
O=C(Oc1c(CN2CCOCC2)cc(Cl)c2cccnc12)c1cccs1	108
SMILES	aSyn 5UTR act
N#C/C(C(=O)N1CCOCC1)=C1\Nc2ccccc2S1	-65*
C/C(=N/N=C/c1ccc(N(C)C)cc1)c1ccccc1	-160*
CCCCN(CCCC)S(=O)(=O)c1ccc(C(=O)Nc2nnc(COC)o2)cc1	62
O=C(Nc1ccc(N2CCOCC2)c(F)c1)c1cccs1	-123*
O=C(Nc1ccc2c(c1)OCCO2)N1CCOCC1	-80*
COC(=O)CCCNC(=O)c1ccc2oc(CCCc3ccccc3)nc2c1	-62*
Nc1[nH]n2c(=O)cc(-c3ccccc3)nc2c1N=Nc1ccccc1	68
COc1cccc(-c2cc(C(=O)NCc3ccco3)no2)c1	-97*
Cc1ccccc1/C(N)=N/OC(=O)c1cccs1	-120*
CC(=O)c1cccc(Nc2nc(-c3ccccc3)cs2)c1	-145*
Cc1ccc(OCc2cc(C(=O)N3CCN(c4ccccc4)CC3)no2)cc1C	-155*
Cc1ccccc1OCCN1C(=O)c2ccccc2C1=O	-93*
Cc1cc(NC(=O)c2noc3c2CCCC3)no1	-107*
Cc1ccc(N2C(=O)c3ccccc3C2O)nc1 (stereo unspecified)	73
O=C(CNC(=O)c1ccc(F)cc1)c1ccc(Cl)cc1	-168*
Cc1cc(NC(=O)c2ccco2)no1	-62*
COc1cc(C)ccc1OCc1cc(C(=O)N2CCN(C)C[C@@H]2c2ccccc2)no1	-139*
CC(=O)Nc1ccc(/C=C/c2nc(-c3ccccc3O)n[nH]2)cc1	-202*
Cc1ccccc1-c1ccc(C(=O)Nc2cccc(F)c2)o1	-128*
O=c1c2ccccc2cnn1CCOc1cccc(Br)c1	-153*
Cc1ccccc1NC(=O)CSC1=C(C#N)C(c2ccsc2)CC(=O)N1 (stereo unspecified)	-84*
Cc1cc(=O)[nH]c2n[nH]c(-c3ccccc3)c12	-63*
CCCn1c(N)c(Sc2ccc(C)cc2)c(=O)n(CCC)c1=O	-79*
CSc1nc(N)c(C(=O)Nc2ccc([N+](=O)[O-])cc2)s1	-66*
COC(=O)c1sc(NC(=S)NC(=O)c2cccc(C)c2)nc1C	-144*
SMILES	aSyn 5UTR act
CCN=C1S/C(=C\c2cn(CC(=O)NCc3ccco3)c3ccccc23)C(=O)N1CC	65
O=C(N/C(=C/c1cccc(Br)c1)c1nc(=S)[nH][nH]1)c1ccccc1	-77*
COc1cccc(-c2cn3nc(C)c(C)nc3n2)c1	-70*
COc1cc(CNc2ncn[nH]2)ccc1OCc1cccc(C)c1	-95*
COc1ccc(O)c(C(=O)CC(=O)c2ccc(F)cc2)c1	73
Cc1cccc(-c2ncc(S(=O)(=O)C(C)(C)C)c(N)n2)c1	-84*
CN(C)c1ccc(NC(=O)CCn2c(=S)oc3ccccc32)cc1	-100*
c1ccc(CSc2nnc(NC3=NCCCCC3)s2)cc1	-89*
COc1ccc(/C=C/C(=O)c2ccccc2O)cc1	-233*
COc1ccc(/C=N/NC(=O)Cc2cccs2)cc1	-70*
Cn1c2ccccc2c(=O)c2cc(C#Cc3ccccn3)ccc21	-127*
O=C(Nc1ccc(-c2cnco2)cc1)c1ccccc1	-172*
[O-]/[N+](=C/c1cccnc1)c1ccc(Br)cc1	-95*
CCOc1cccc(-c2c(C(=O)N/N=C(\C)c3ccccn3)nnn2-c2nonc2N)c1	90
CCOc1ccc2c(c1)S/C(=C\c1cccs1)C(=O)N2	-134*
COc1ccc(-n2cnc3cc(NCc4cccs4)ccc32)cc1	-69*
COC(=O)c1ccc(/C=C/c2ccc3cccc(OC)c3n2)cc1	-97*
COc1ccnc(N=CNOCc2ccc(C)cc2)c1C#N	-100*
CC1CN(C(=O)Nc2ccc3snnc3c2)c2ccccc21 (stereo unspecified)	-67*
CCN(CC)CCNC(=O)c1ccc2c(=O)n(CCc3ccccc3)c(=O)[nH]c2c1	-109*
CCOC(=O)C1CCCCN1C(=O)CCc1nnc(-c2ccc3c(c2)OCO3)o1 (stereo unspecified)	-65*
N/C(=N\OC(=O)/C=C/c1ccccc1Cl)c1cccnc1	-248*
COC(=O)c1ccc(NC(=O)CN(c2ccc(OC)cc2)S(C)(=O)=O)cc1	-176*
CN(C)/C=C1\C(=O)N(c2ccc(Cl)c(Cl)c2)CS1(=O)=O	-81*
COc1ccc(CNC(=O)c2ccc(C(C)C)cc2)cc1	-181*
SMILES	aSyn 5UTR act
CC1CCc2nc(/C(C#N)=C/c3cccnc3)sc2C1 (stereo unspecified)	-192*
Nc1ccc2nc(SCC(=O)N3CCOCC3)sc2c1	-71*
COc1cc(/C=N/Nc2ccccc2[N+](=O)[O-])ccc1OC(=O)c1ccccc1F	-100*
CC(C)c1ccc(N=C2N=C(N)c3ccccc32)cc1	-132*
COc1cc(/C=N/n2cnnc2)ccc1OS(=O)(=O)c1ccccc1[N+](=O)[O-]	-178*
CCc1ccc2[nH]c3nc(C)cc(C)c3c(=O)c2c1	-232*
Cc1ccc(S(=O)(=O)Nc2ccccc2-c2ccccc2)cc1	54
CCC(=O)NC(c1ccc(Cl)cc1Cl)c1ccc2cccnc2c1O (stereo unspecified)	75
COC(=O)C(C)N1C(=O)S/C(=C\c2ccc(-c3ccc(C(=O)O)cc3C)o2)C1=O (stereo unspecified)	-137*
CCNC(=S)/N=C(\N)Nc1nc(C)c2cc(C)ccc2n1	-207*
